In ChEMBL document CHEMBL3988442, “University of Dundee, Small-Polar-MMV Screening Library” (2021) one finds Percent Effect data, which are given here for 11 compounds.

For some of these results: Entries with a potency or affinity are not part of this list.

Common to all, as to parameters: scale not given: direction of the effect not stated beside the values
Test [1] deals with Protein translocase subunit SecA (Escherichia coli (strain K12)) (UniProt P10408). Put plainly: Assay to Identify E. coli SecA ATPase Inhibitors. The format is functional. Particulars: 30 µM.
The target in test [2] is T1, Ubiquitin-activating enzyme e1, putative (Leishmania donovani (strain BPK282A1)) (UniProt E9BSI1).
T1 sequence (whole entry): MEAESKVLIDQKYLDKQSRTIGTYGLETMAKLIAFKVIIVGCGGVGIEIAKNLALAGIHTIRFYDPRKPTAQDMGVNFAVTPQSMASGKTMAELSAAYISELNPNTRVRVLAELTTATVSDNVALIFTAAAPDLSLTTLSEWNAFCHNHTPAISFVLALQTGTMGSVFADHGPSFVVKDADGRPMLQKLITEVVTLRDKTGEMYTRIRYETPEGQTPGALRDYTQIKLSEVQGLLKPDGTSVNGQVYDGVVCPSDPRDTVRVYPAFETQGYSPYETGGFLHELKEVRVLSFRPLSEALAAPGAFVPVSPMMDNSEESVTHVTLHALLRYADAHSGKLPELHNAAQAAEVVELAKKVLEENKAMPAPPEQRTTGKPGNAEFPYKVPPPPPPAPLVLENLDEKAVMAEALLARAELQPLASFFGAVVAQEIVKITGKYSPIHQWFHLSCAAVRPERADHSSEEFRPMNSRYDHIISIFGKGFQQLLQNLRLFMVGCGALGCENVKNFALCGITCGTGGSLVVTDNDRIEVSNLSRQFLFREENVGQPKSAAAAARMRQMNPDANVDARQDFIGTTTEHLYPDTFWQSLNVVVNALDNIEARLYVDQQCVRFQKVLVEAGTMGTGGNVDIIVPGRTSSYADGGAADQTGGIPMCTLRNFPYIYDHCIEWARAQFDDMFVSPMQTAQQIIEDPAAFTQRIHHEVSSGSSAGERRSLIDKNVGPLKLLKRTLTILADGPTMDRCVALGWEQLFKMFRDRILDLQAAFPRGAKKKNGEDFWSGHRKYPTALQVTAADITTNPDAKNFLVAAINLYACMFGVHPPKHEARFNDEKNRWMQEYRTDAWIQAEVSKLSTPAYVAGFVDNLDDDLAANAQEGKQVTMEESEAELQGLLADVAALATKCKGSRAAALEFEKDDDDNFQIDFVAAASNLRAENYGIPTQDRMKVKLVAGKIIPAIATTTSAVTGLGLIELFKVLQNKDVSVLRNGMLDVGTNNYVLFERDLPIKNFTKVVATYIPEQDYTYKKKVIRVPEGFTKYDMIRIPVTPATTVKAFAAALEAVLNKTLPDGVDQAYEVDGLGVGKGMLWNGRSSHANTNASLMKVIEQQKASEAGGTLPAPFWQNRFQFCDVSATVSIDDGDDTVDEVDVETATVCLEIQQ
Put plainly: Leishmania donovani Ubiquitin Activating Enzyme (LdE1). The format is functional. Particulars: 30 µM.

Test [3] has as its target AMP-activated protein kinase, AMPK (Homo sapiens) (UniProt P54646+O43741+P54619+Q9UGJ0+Q9Y478+Q13131+Q9UGI9). Put plainly: AMP-dependent Kinase enzyme assay. An in vitro enzyme assay that detects ADP turnover that is directly proportional to AMPK activity. This uses naive AMPK that is activated during the assay with MK-8722. Particulars: 30 µM. The format is functional.

Test [4] has as its target Sialic acid-binding Ig-like lectin 9 (Homo sapiens) (UniProt Q9Y336). Put plainly: Hs-Siglec9 ALPHAscreen SOP 20170721. Particulars: 10 µM. For orientation: Alpha assays give light when donor and acceptor beads are brought close together.
For another test, the system named is Trypanosoma cruzi. Put plainly: Trypanosoma cruzi phosphomannomutase and mannose-1-phosphate guanylyltransferase assay. In kind it is functional. Particulars: 10 µM.
In test [5] the target is T2, Arginase-2, mitochondrial (Homo sapiens) (UniProt P78540).
T2 sequence (whole entry): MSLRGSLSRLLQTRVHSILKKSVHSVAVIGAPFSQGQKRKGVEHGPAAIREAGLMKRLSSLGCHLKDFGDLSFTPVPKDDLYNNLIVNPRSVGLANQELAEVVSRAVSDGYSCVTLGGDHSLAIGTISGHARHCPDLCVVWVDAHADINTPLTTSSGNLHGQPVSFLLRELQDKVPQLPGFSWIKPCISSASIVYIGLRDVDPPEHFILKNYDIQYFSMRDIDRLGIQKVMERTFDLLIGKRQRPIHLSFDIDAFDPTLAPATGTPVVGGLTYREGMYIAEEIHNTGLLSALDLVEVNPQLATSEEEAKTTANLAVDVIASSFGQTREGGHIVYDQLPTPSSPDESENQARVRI
Put plainly: in vitro enzyme assay to detect the production of urea directly proportional to the activity of Arginase II. Note: in the data most compounds retested in dose-response had high values. In kind it is functional. Particulars: 33.3 µM.

Test [6] has as its target T3, Proteasome subunit beta (Trypanosoma cruzi) (UniProt O96673).
T3 sequence (whole entry): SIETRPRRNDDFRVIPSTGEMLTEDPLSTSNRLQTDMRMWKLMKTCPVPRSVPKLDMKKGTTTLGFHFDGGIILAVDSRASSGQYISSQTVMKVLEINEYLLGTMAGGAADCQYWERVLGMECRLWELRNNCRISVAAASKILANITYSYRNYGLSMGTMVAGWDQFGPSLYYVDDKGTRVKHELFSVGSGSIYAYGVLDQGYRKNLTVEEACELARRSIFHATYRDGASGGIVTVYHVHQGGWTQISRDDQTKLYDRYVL
Put plainly: Trypanosoma cruzi proteasome chymotrypsin-like activity (TcProtChymo) assay. Note: in the data most compounds retested in dose-response had high values. The format is functional. Particulars: 9.37 µM.

The species entered for a further test is Homo sapiens. Put plainly: To identify inhibition of the IFN signalling (Jak-Stat) pathway via expression of an eGFP reporter gene under the control of an IFN-stimulated response element (ISRE) containing MxA promoter. Particulars: 30 µM. The format is functional. (In general: Reporter assays use an easily measured gene product as a stand-in for the process of interest.)

Test [7] addresses T4, Tyrosyl-tRNA synthetase, putative (Trypanosoma cruzi (strain CL Brener)) (UniProt Q4DSP6).
T4 sequence (whole entry): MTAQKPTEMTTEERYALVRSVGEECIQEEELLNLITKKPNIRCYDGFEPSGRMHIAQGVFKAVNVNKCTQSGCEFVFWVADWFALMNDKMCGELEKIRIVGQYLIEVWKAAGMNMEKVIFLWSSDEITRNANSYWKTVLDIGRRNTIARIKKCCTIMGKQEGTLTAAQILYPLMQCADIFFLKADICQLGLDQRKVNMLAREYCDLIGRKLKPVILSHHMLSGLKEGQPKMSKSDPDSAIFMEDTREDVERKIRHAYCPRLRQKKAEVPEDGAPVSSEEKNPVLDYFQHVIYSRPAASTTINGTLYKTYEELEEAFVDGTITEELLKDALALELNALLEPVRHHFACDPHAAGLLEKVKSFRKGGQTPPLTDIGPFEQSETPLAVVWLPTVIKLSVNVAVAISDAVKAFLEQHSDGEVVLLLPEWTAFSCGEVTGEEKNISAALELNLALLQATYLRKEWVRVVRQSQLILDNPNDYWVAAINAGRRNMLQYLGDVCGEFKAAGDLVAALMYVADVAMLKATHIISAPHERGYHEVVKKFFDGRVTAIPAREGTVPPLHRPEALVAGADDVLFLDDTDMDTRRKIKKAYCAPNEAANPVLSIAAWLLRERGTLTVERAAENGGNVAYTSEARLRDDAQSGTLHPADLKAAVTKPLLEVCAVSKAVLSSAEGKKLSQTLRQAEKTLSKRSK
Put plainly: Trypanosoma cruzi tyrosyl tRNA synthetase (TcYRS) _High Tyrosine SOP. Note: in the data most compounds retested in dose-response had high values. The format is functional. Particulars: 30 µM.

Test [8] addresses T4, Tyrosyl-tRNA synthetase, putative (Trypanosoma cruzi (strain CL Brener)). Put plainly: Trypanosoma cruzi tyrosyl tRNA synthetase (TcYRS) SOP. The format is functional. Particulars: 30 µM.
The target in test [9] is Chromo domain-containing protein 1 (Saccharomyces cerevisiae (strain ATCC 204508 / S288c) (Baker's yeast)) (UniProt P32657). Put plainly: ScCHD-1 Enzyme Inhibition Assay. Note: in the data most compounds retested in dose-response had high values. The format is functional. Particulars: 30 µM.
Chain of Chromo domain-containing protein 1 (Saccharomyces cerevisiae (strain ATCC 204508 / S288c) (Baker's yeast)) (P32657 whole entry, the tested form may be a part): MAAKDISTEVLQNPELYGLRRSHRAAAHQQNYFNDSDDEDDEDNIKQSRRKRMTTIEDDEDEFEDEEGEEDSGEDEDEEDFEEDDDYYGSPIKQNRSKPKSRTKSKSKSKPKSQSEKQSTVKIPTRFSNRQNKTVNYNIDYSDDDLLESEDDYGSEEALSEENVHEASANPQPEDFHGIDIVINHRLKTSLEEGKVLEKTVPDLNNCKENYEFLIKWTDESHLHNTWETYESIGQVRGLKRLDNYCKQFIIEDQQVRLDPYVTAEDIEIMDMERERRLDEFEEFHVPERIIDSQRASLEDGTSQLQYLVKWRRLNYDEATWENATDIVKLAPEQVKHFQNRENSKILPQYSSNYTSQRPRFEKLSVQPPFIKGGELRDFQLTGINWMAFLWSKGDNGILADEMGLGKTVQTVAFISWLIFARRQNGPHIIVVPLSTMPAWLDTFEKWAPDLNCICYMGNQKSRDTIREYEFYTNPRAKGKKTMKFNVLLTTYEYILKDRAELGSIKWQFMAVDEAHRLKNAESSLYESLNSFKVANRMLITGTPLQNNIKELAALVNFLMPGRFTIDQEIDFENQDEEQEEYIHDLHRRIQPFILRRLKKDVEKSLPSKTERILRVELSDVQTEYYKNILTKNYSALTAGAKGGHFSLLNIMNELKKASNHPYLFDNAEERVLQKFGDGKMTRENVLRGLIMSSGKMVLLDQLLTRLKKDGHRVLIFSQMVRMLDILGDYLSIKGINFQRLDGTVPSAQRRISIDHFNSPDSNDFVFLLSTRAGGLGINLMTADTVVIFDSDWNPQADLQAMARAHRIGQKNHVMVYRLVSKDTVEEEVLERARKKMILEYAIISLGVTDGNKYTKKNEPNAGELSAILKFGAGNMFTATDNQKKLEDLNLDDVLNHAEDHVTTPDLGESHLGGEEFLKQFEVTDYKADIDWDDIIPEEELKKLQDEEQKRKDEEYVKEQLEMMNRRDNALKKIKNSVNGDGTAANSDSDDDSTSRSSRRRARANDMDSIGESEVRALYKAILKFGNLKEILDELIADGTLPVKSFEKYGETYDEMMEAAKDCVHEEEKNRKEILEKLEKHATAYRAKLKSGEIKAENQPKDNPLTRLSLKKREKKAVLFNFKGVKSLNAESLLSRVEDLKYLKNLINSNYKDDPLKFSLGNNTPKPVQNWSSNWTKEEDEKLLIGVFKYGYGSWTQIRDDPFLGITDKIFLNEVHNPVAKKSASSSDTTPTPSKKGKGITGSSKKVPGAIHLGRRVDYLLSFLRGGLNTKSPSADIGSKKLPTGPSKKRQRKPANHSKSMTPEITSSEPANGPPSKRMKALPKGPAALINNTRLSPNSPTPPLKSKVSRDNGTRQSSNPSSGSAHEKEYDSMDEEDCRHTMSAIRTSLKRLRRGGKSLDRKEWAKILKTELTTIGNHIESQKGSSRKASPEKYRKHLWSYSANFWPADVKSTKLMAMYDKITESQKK

Chain of Sialic acid-binding Ig-like lectin 9 (Homo sapiens) (Q9Y336 whole entry): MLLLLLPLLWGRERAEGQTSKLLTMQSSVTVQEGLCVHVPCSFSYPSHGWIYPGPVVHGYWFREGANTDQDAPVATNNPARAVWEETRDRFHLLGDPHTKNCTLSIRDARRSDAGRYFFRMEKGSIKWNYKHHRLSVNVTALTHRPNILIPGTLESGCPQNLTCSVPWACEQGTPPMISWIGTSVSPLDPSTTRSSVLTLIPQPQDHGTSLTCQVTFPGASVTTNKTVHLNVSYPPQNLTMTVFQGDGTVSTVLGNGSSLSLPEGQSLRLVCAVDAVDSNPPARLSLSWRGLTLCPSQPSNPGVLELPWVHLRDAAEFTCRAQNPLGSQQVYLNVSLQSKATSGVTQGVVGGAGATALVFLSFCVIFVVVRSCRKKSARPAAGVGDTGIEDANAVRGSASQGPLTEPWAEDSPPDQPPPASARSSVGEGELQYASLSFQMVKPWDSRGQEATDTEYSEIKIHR
Chain of Protein translocase subunit SecA (Escherichia coli (strain K12)) (P10408 whole entry): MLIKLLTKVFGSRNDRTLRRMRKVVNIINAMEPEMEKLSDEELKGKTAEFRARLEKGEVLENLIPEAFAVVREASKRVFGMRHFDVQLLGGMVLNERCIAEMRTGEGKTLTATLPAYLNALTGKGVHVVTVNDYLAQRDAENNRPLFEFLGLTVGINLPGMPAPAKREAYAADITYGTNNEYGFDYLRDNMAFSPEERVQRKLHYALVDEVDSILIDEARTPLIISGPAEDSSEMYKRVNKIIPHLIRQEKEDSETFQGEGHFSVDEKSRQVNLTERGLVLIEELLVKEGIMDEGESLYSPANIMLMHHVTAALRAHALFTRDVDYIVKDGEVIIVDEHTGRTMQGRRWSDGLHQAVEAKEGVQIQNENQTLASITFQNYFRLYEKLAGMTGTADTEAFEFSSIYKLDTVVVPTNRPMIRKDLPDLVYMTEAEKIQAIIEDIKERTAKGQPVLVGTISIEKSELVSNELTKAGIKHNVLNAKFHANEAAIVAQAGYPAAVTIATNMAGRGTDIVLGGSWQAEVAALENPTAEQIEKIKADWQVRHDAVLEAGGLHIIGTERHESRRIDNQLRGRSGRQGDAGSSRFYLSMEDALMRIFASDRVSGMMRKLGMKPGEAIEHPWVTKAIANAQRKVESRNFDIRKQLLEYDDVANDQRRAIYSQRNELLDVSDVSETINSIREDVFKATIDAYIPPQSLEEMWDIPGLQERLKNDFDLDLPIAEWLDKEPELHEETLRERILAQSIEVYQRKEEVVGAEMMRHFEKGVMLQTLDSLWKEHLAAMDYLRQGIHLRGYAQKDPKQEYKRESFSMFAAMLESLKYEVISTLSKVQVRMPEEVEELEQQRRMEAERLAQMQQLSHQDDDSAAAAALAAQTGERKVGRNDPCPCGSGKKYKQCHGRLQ

As to `CC1CN(CC(=O)Nc2nncs2)CCN1Cc1nccn1C` (stereo unspecified), the Percent Effect in test [1] was -6.24%; in test [2] it was 8.11%; in [3], -5.38%; in test [4] it was -3.66%; in the test on Trypanosoma cruzi, -2.69%; in [5], 0.924%. Moreover, the Percent Effect in [6] worked out at 4.67%; in the test filed under Homo sapiens it was 12%; in test [7], 4.95%; in [8], 6.1%; in [9] it was 8.11%.
`Cc1cnn(CCNCc2cccnc2)c1`: the Percent Effect in test [1] is -3.48%; in test [2], -11.4%; in [3] it was 6.23%; in test [4], 2.04%; in the test with Trypanosoma cruzi, -2.36%; in [5] it was 1.5%. Further, the Percent Effect was 8.92% in test [6]; 16.9% in the test listed under Homo sapiens; 2.08% in test [7]; 7.59% in [8]; -6.41% in test [9].
Regarding `Cc1oncc1C(=O)N1CCC2(C1)CN(c1cccnc1)C(=O)CN2C` (stereo unspecified), the Percent Effect in test [1] was -3.58%; in test [2] it was 10.7%; in [3], -0.768%; in test [4] it was -0.716%; in the test on Trypanosoma cruzi it was 4.05%; in [5] it was -53.6%. The Percent Effect was 4.27% in test [6]; -6.85% in the test filed under Homo sapiens; 2.08% in test [7]; 5% in test [8]; -5.61% in test [9].
With `COc1ccc(F)c(CN2CCC(c3cc(O)nc(C)n3)C2)c1` (stereo unspecified), the Percent Effect in test [1] was -8.36%; in test [2], 23%; in [3], -0.897%; in test [4] it was -0.78%; in the test on Trypanosoma cruzi it was 5.93%; in test [5], -3.94%. Further, the Percent Effect was 15.3% in [6]; 11.7% in the test listed under Homo sapiens; 5.38% in test [7]; 14.3% in [8]; -15% in [9].
For the compound `CC(C)Oc1cccc(C(=O)C2CCCN(C(=O)c3ccccn3)C2)c1` (stereo unspecified), the Percent Effect was -2.58% in [1]; 0% in [2]; -1.81% in [3]; 4.35% in [4]; -2.12% with Trypanosoma cruzi; -1.91% in [5]. For the same compound, the Percent Effect in [6] is 14.3%; in the test listed under Homo sapiens, 5%; in test [7] it was 0.529%; in [8], 2.44%; in [9] it was -1.58%.
`CN1CCCC(CNC(=O)N2CCN(Cc3ccon3)CC2)C1` (stereo unspecified): the Percent Effect was -5.29% in test [1]; 2.67% in [2]; -3.4% in [3]; 1.23% in test [4]; 3.02% with Trypanosoma cruzi; -1.04% in [5]. Also, the Percent Effect in test [6] is 1.74%; in the test listed under Homo sapiens it was 5.23%; in test [7], 4.92%; in [8] it was 8.64%; in test [9], -5.38%.
In the case of `Cc1cc(CN2CCN(C(=O)Nc3cccnc3)CC2)on1`, the Percent Effect is -2.38% in test [1]; 15.8% in [2]; -3.05% in [3]; 8.98% in [4]; -2.63% in the test with Trypanosoma cruzi; 4.6% in test [5]. Further, the Percent Effect in test [6] is 4.51%; in the test listed under Homo sapiens, -11.1%; in [7], 6.37%; in test [8], 17.1%; in test [9] it was -2.69%.
Consider `Cc1nn(C)c(C)c1C1CCCN1CC(=O)NC(C1CC1)C1CC1` (stereo unspecified), for which the Percent Effect in test [1] was -3.47%; in [2], 10.8%; in test [3], -8.63%; in test [4], 11.2%; in the test on Trypanosoma cruzi, 4.25%; in test [5] it was -4.01%. For the same compound, the Percent Effect is -3.06% in test [6]; 4.1% in the test listed under Homo sapiens; 5.42% in test [7]; 11.1% in [8]; -9.75% in test [9].
Regarding `COCC(O)CNC(=O)c1coc(COc2ccc3sc(C)nc3c2)n1` (stereo unspecified), the Percent Effect in [1] was -0.0441%; in [2], 5.48%; in test [3] it was 3.03%; in test [4] it was 0.244%; with Trypanosoma cruzi it was -7.25%; in test [5], 5.46%. Moreover, the Percent Effect in test [6] is 14.7%; in the test listed under Homo sapiens, 44.1%; in test [7], 5.38%; in test [8], 15%; in [9], -1.23%.
`Cn1ccc(C(=O)N2CCC(Cc3cccc4cccnc34)C2)n1` (stereo unspecified): the Percent Effect in test [1] was -2.61%; in [2], 9.46%; in test [3], 13.5%; in test [4] it was 3.85%; in the test on Trypanosoma cruzi, -5.73%; in test [5] it was -2.09%. Moreover, the Percent Effect in test [6] came out at 4.68%; in the test listed under Homo sapiens, 16.3%; in [7], 5.38%; in [8], 6.49%; in test [9], 0.402%.
On to `CS(=O)(=O)Cc1ccc(CNC(=O)c2cccnc2O)cc1`, for which the Percent Effect in test [1] was -1.42%; in test [2], 13.9%; in test [3], 8.18%; in test [4], 5.03%; in the test with Trypanosoma cruzi, -5.64%; in test [5], 1.94%. In addition, the Percent Effect in test [6] was 22.3%; in the test listed under Homo sapiens, 17.9%; in test [7], 3.12%; in test [8], 7.59%; in test [9], -7.98%.
